Measurements published in PubChem BioAssay (NCI).
Values joined by “and” are separate entries in the source; they are usually repeats but may differ in a detail not shown here. Identical values can stand only once. Compounds without any hit were thinned out: in the full panel of roughly 79,000, 15% have a hit. Where a structure was tested more than once in an assay, its records may differ in their call. Active and inactive are the calls of the source. No stated cut-off is given here; in the data, active means growth inhibition above about 70%; inactive means the rest.

Key:
[1] = NCI Yeast Anticancer Drug Screen. Data for the wt1 strain (AID 149);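 further: 0% = growth of vehicle-treated wt1 cultures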; conditions: S. cerevisiae wt1 strain (SPY 50644) growth inhibition, stronger effect = higher value
In short: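 Growth inhibition read against vehicle controls after compound exposure of the wt1 yeast strain.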

[2] = NCI Yeast Anticancer Drug Screen. Data for the mgt1 strain (AID 153); conditions: S. cerevisiae mgt1 mutant growth inhibition, stronger effect = higher value
In short: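 Vehicle-normalized growth inhibition is determined in mgt1 yeast, a strain selected for a defined alteration in DNA repair or cell cycle control.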

[3] = NCI Yeast Anticancer Drug Screen. Data for the rad50 strain (AID 155);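 further: 0% = growth of vehicle-only cultures of the same strain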; conditions: S. cerevisiae rad50 strain growth inhibition, stronger effect = higher value
In short: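 Readout: growth inhibition relative to vehicle-treated cultures. Compound exposure was carried out in a genetically defined yeast strain deficient in DNA damage repair.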

[4] = NCI Yeast Anticancer Drug Screen. Data for the mec2-1 strain (AID 157); conditions: S. cerevisiae mec2-1 strain, stronger effect = higher value
In short: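 Mutant yeast (mec2-1) grown with compound; growth inhibition relative to vehicle control reported.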

[5] = NCI Yeast Anticancer Drug Screen. Data for the rad14 strain (AID 159);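 further: 0% = growth of vehicle-treated control cultures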; conditions: S. cerevisiae rad14 strain growth inhibition, stronger effect = higher value
In short: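 Growth inhibition vs vehicle controls; genetically altered yeast strain (DNA damage repair defect) treated with test compounds.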

[6] = NCI Yeast Anticancer Drug Screen. Data for the sgs1 mgt1 strain (AID 161);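 further: 0% = growth of cultures given vehicle only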; conditions: S. cerevisiae sgs1 mgt1 strain, stronger effect = higher value
In short: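 Compounds are added to genetically altered yeast, and growth is compared with cultures given vehicle alone to give percent inhibition.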

[7] = NCI Yeast Anticancer Drug Screen. Data for the CLN2oe strain (AID 163);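 further: 0% = growth of vehicle-only control cultures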; conditions: S. cerevisiae CLN2oe strain, stronger effect = higher value
In short: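 Compounds are applied to yeast harbouring a defined cell-cycle control change; reduced growth compared with vehicle-treated controls gives the value.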

[8] = NCI Yeast Anticancer Drug Screen. Data for the cln2 rad14 strain (AID 165);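 further: 0% = growth equal to vehicle treated cultures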; conditions: S. cerevisiae cln2 rad14 strain, stronger effect = higher value
In short: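 Readout is yeast growth inhibition versus vehicle-treated controls, using a strain with cln2 and rad14 alterations exposed to compound.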

[9] = NCI Yeast Anticancer Drug Screen. Data for the bub3 strain (AID 167); conditions: S. cerevisiae bub3 mutant strain, stronger effect = higher value
In short: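 Readout: yeast growth inhibition, expressed relative to vehicle-only wells. The test organism is a mutant strain from a panel with lesions in DNA repair or checkpoint genes.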

[10] = NCI Yeast Anticancer Drug Screen. Data for the wt2 strain (AID 169);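 further: 0% = growth of vehicle-treated yeast cultures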; conditions: S. cerevisiae wt2 strain growth inhibition, stronger effect = higher value
In short: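 Against vehicle-treated controls, the growth of yeast exposed to each compound was compared, and the inhibition was recorded.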

[11] = NCI Yeast Anticancer Drug Screen. Data for the mlh1 strain (AID 171);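 further: 0% = growth of vehicle-treated control cultures of the same strain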; conditions: S. cerevisiae mlh1 strain growth inhibition, stronger effect = higher value
In short: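 Measured: yeast growth. Reference: vehicle-treated controls. Organism: strain with a defined alteration affecting DNA damage repair or cell cycle control, treated with compound.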

[12] = NCI Yeast Anticancer Drug Screen. Data for the rad18 strain (AID 177); conditions: S. cerevisiae rad18 mutant growth inhibition, stronger effect = higher value
In short: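 Vehicle-treated cultures served as the baseline for scoring compound-induced growth inhibition in DNA-repair-mutant yeast.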

[13] = NCI Yeast Anticancer Drug Screen. Data for the sgs1 strain (AID 173);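 further: 0% = growth of vehicle-only control cultures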; conditions: S. cerevisiae sgs1 mutant, stronger effect = higher value
In short: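 Each compound was added to cultures of the altered yeast strain. Growth was recorded, and inhibition was derived by comparison with vehicle controls.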

[14] = NCI Yeast Anticancer Drug Screen. Data for the mlh1 rad18 strain (AID 175); conditions: S. cerevisiae mlh1 rad18 strain growth inhibition, stronger effect = higher value
In short: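 Genetically defined yeast (DNA repair-deficient) exposed to compounds; growth inhibition determined relative to vehicle.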

[15] = at 5.0 µM (retest, dose inferred, filed as 0.5)
[16] = at 50.0 µM (retest, dose inferred, filed as 5.0)

Measured: growth inhibition

CC(=O)O/N=C/c1c2ccccc2cc2ccccc12
inactive: [1]; at 1.2 µM -1% | [1]; at 3.7 µM 2% | [1]; at 11.0 µM 0% | [1]; at 33.0 µM 3% | [1]; at 100.0 µM 10% | [2]; at 1.2 µM -4% | [2]; at 3.7 µM -3% | [2]; at 11.0 µM -1% | [2]; at 33.0 µM 9% | [2]; at 100.0 µM 20% | [3]; at 1.2 µM 0% | [3]; at 3.7 µM 1% | [3]; [15] 55% | [3]; at 11.0 µM 5% | [3]; at 33.0 µM 20% | [3]; at 50.0 µM 15.2% | [3]; at 100.0 µM 62% | [4]; at 1.2 µM -3% | [4]; at 3.7 µM 2% | [4]; [15] 4% | [4]; at 11.0 µM 7% | [4]; at 33.0 µM 20% | [4]; [16] 18% | [4]; at 50.0 µM 8.65% | [4]; at 100.0 µM 26% | [5]; at 1.2 µM -2% | [5]; at 3.7 µM 0% | [5]; at 11.0 µM 5% | [5]; at 33.0 µM 23% | [6]; [15] 30% | [6]; at 50.0 µM 63.6% | [7]; at 1.2 µM -10% | [7]; at 3.7 µM -20% | [7]; at 11.0 µM -13% | [7]; at 33.0 µM -6% | [7]; at 100.0 µM -6% | [8]; [15] 15% | [8]; [16] 40% | [8]; at 50.0 µM -47.8% | [9]; at 1.2 µM 9% | [9]; at 3.7 µM 12% | [9]; [15] 58% | [9]; at 11.0 µM 26% | [9]; at 33.0 µM 47% | [9]; at 50.0 µM 43.1% | [9]; at 100.0 µM 63% | [10]; at 1.2 µM -1% | [10]; at 3.7 µM -1% | [10]; at 11.0 µM -2% | [10]; at 33.0 µM 13% | [10]; at 100.0 µM 32% | [11]; at 1.2 µM 1% | [11]; at 3.7 µM -1% | [11]; at 11.0 µM 1% | [11]; at 33.0 µM 17% | [11]; at 100.0 µM 52% | [12]; at 1.2 µM 0% | [12]; at 3.7 µM -1% | [12]; at 11.0 µM 11% | [12]; at 33.0 µM 54%
active: [3]; [16] 90% | [5]; at 100.0 µM 78% | [6]; [16] 88% | [9]; [16] 84% | [12]; at 100.0 µM 83%

COc1ccc2[nH]c3c(C)c4cc[n+](C)cc4c(C)c3c2c1
46% (inactive) and 77% (active): [11]; at 100.0 µM
inactive: [3]; at 1.2 µM 22% and 7% | [3]; at 3.7 µM 35% and 34% | [3]; [15] 29% and 31% | [3]; at 11.0 µM 60% | [3]; at 50.0 µM 31.6% and 64.8% | [4]; at 1.2 µM 15% and 23% | [4]; at 3.7 µM 45% and 18% | [4]; [15] 9% and 3% | [4]; at 11.0 µM 53% and 27% | [4]; at 33.0 µM 44% and 36% | [4]; [16] 44% and 16% | [4]; at 50.0 µM 21.2% and 56.6% | [4]; at 100.0 µM 53% and 61% | [5]; at 1.2 µM 0% and 6% | [5]; at 3.7 µM 17% and 15% | [5]; at 11.0 µM 25% | [5]; at 33.0 µM 27% and 40% | [5]; at 100.0 µM 36% and 61% | [6]; [15] 18% and 28% | [6]; [16] 41% and 52% | [6]; at 50.0 µM 45.8% and 36.4% | [7]; at 1.2 µM 45% and -9% | [7]; at 3.7 µM 45% and 0% | [7]; at 11.0 µM 55% and -5% | [7]; at 33.0 µM 50% and 20% | [7]; at 100.0 µM 40% and 66% | [8]; [15] 2% and 24% | [8]; [16] 25% and 30% | [8]; at 50.0 µM 39.2% and 23.3% | [9]; at 1.2 µM 18% and 8% | [9]; at 3.7 µM 30% and 22% | [9]; [15] 19% and 2% | [9]; at 11.0 µM 28% and 23% | [9]; at 33.0 µM 33% and 32% | [9]; [16] 50% and 20% | [9]; at 50.0 µM 22.9% and 34.1% | [10]; at 1.2 µM -13% and -31% | [10]; at 3.7 µM -14% and -11% | [10]; at 11.0 µM -15% and -11% | [10]; at 33.0 µM -13% and 14% | [11]; at 1.2 µM 34% and 19% | [11]; at 3.7 µM 34% and 35% | [11]; at 11.0 µM 41% | [11]; at 33.0 µM 56% | [13]; at 1.2 µM 18% and 25% | [13]; at 3.7 µM 32% and 39% | [13]; at 11.0 µM 51% and 42% | [13]; at 33.0 µM 42% and 52% | [14]; [15] 23% and 19% | [14]; [16] 52% and 32% | [14]; at 50.0 µM 56.5% | [12]; at 1.2 µM 23% and 27% | [12]; at 3.7 µM 40% and 35% | [12]; at 11.0 µM 38% | [12]; at 33.0 µM 45% and 44%
41% (inactive) and 82% (active): [12]; at 100.0 µM
active: [3]; at 33.0 µM 78% and 88% | [3]; [16] 85% and 82% | [3]; at 100.0 µM 92% and 94%
50% (inactive) and 82% (active): [13]; at 100.0 µM
11% (inactive) and 73% (active): [10]; at 100.0 µM
30% (inactive) and 79% (active): [9]; at 100.0 µM
